In the test the test system is Plasmodium falciparum NF54. The experiment in a line: growth inhibition relative to untreated control; higher = more inhibition. As to conditions: 72 h. The method, boiled down:
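Growth inhibition was measured by SYBR Green fluorescence, normalised to untreated wells and corrected for background from uninfected erythrocytes. The parasites were P. falciparum NF54 ring stages (1% hematocrit, 1% parasitemia) exposed to single 5 μM or 1 μM doses of test compounds for 72 h at 37 °C, in either minimal RPMI or minimal RPMI containing 2.2 μM folate, 7.3 μM pABA, 7.3 μM pHBA, 111 μM tyrosine, 90 μM phenylalanine and tryptophan.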

The mark [1] stands for this setting: 1 µM, MM + chorismate end-products (CM screening medium).
[2] abbreviates: 5 µM, MM + chorismate end-products (CM screening medium).

Some results are limits rather than exact numbers.

The values below come from the supplement of paper PMC6763611.

Turning to `O=C(c1cc2ccccc2o1)N1CCN(Cc2ccc3c(c2)OCO3)CC1`, the growth inhibition is, setting by setting: under setting [1], 15.1%; (1 µM, minimal medium (MM)) 12.4%; under setting [2], below 0%; (5 µM, minimal medium (MM)) below 0%.

Take `Cc1ccc2nc(Cl)c(CNCc3cccs3)cc2c1`: the growth inhibition under setting [1] is 49.9%; the growth inhibition (1 µM, minimal medium (MM)) turned out to be 31.9%; the growth inhibition under setting [2] is below 0%; the growth inhibition (5 µM, minimal medium (MM)) was below 0%.

Consider `COc1ccc(Cn2cnc3c(-c4ccco4)nc(Cl)nc32)cc1`, for which the growth inhibition by setting is: under setting [1], below 0%; (1 µM, minimal medium (MM)) 13.5%; under setting [2], 48.9%; (5 µM, minimal medium (MM)) 23.6%.

For the compound `CC[C@@H]([C@H](C)O)n1ncn(-c2ccc(N3CCN(c4ccc(OC[C@@H]5CO[C@@](Cn6cncn6)(c6ccc(F)cc6F)C5)cc4)CC3)cc2)c1=O`, the growth inhibition is 45.5% under setting [1]; 50.3% (1 µM, minimal medium (MM)); 88.9% under setting [2]; 83.4% (5 µM, minimal medium (MM)).

For `CNc1snc(C)c1C(=O)NCCOc1ccc(OC)cc1`, the growth inhibition is 42.3% under setting [1]; below 0% (1 µM, minimal medium (MM)); 42.9% under setting [2]; 34.9% (5 µM, minimal medium (MM)).

On to `CCCCN(CCCC)c1c(C#N)cc(S(=O)(=O)Nc2ccccc2)cc1C#N`, for which the growth inhibition is below 0% under setting [1]; below 0% (1 µM, minimal medium (MM)); 39.9% under setting [2]; 35.7% (5 µM, minimal medium (MM)).

With `Cc1ccc(C(=O)Nc2ccc(S(=O)(=O)O)c3cc(S(=O)(=O)O)cc(S(=O)(=O)O)c23)cc1NC(=O)c1cccc(NC(=O)Nc2cccc(C(=O)Nc3cc(C(=O)Nc4ccc(S(=O)(=O)O)c5cc(S(=O)(=O)O)cc(S(=O)(=O)O)c45)ccc3C)c2)c1`, the growth inhibition is, setting by setting: under setting [1], below 0%; (1 µM, minimal medium (MM)) below 0%; under setting [2], below 0%; (5 µM, minimal medium (MM)) 12.6%.

Take `Cc1nc2ccccn2c1C(=O)NCc1ccc(Cl)cc1`: the growth inhibition under setting [1] was 1.31%; the growth inhibition (1 µM, minimal medium (MM)) was below 0%; the growth inhibition under setting [2] was determined as 31%; the growth inhibition (5 µM, minimal medium (MM)) stood at 10.3%.

Take `Clc1ccc(Cl)c(CO[C@H]2CCCC[C@@H]2n2ccnc2)c1`: the growth inhibition under setting [1] was below 0%; the growth inhibition (1 µM, minimal medium (MM)) is below 0%; the growth inhibition under setting [2] was 67.1%; the growth inhibition (5 µM, minimal medium (MM)) is 9.72%.

On to `Cc1nc(-c2ccccn2)nc(NCCc2ccc(S(C)(=O)=O)cc2)c1Cl`, for which the growth inhibition runs as follows: under setting [1], 32.5%; (1 µM, minimal medium (MM)) below 0%; under setting [2], 8.44%; (5 µM, minimal medium (MM)) below 0%.

In the case of `Clc1ccc(CN2CCN(C3=NCCN3)CC2)cc1Cl`, the growth inhibition is, setting by setting: under setting [1], below 0%; (1 µM, minimal medium (MM)) below 0%; under setting [2], 48.8%; (5 µM, minimal medium (MM)) 10%.

As for `c1cncc(NCc2ccc(-c3cc4ccncc4cc3OC3CCNCC3)s2)c1`, the growth inhibition under setting [1] turned out to be 98.6%; the growth inhibition (1 µM, minimal medium (MM)) stood at 98%; the growth inhibition under setting [2] is above 100%; the growth inhibition (5 µM, minimal medium (MM)) was found to be 84.2%.

Turning to `C[C@H](C(N)=O)N1CCCC[C@@H]1c1ccc(OCc2cccc(F)c2)cc1`, the growth inhibition under setting [1] was found to be 45.1%; the growth inhibition (1 µM, minimal medium (MM)) was below 0%; the growth inhibition under setting [2] was 14.2%; the growth inhibition (5 µM, minimal medium (MM)) was determined as 15.9%.

With `O=C(NCCN1CCCC1)c1cc(NCCN2CCOCC2)nc2ccc(Cl)cc12`, the growth inhibition under setting [1] is 97.7%; the growth inhibition (1 µM, minimal medium (MM)) was 97.2%; the growth inhibition under setting [2] amounted to 92.2%; the growth inhibition (5 µM, minimal medium (MM)) came out at 96.8%.

As for `O=C(NC1CC1)c1ccc(N2CCC(Cc3ccccc3)CC2)nc1`, the growth inhibition was found to be 95.5% under setting [1]; 91.8% (1 µM, minimal medium (MM)); 95.7% under setting [2]; 92.1% (5 µM, minimal medium (MM)).

With `Cc1cc(Nc2ccc(C(F)(F)F)cc2)n2ccnc2n1`, the growth inhibition under setting [1] is 97.2%; the growth inhibition (1 µM, minimal medium (MM)) amounted to 94.6%; the growth inhibition under setting [2] amounted to 97.3%; the growth inhibition (5 µM, minimal medium (MM)) was 94.4%.

With `Cc1cc(C)n(-c2ccc(NC(=O)C3CCN(Cc4cnc(C)s4)CC3)cc2)n1`, the growth inhibition came out at 31% under setting [1]; 27.5% (1 µM, minimal medium (MM)); 43.6% under setting [2]; 10.6% (5 µM, minimal medium (MM)).

As for `OC[C@H]1O[C@@H](n2c3ccc(Cl)cc3c3c(-c4cc5ccccc5o4)ncnc32)C(O)[C@H]1O` (some centres undefined), the growth inhibition under setting [1] was found to be 1.89%; the growth inhibition (1 µM, minimal medium (MM)) is 13.6%; the growth inhibition under setting [2] was 63.8%; the growth inhibition (5 µM, minimal medium (MM)) stood at 30%.

In the case of `c1ccc(C[C@@H]2CN(c3nccc(Oc4ccc(-n5ccnc5)cc4)n3)CCN2)cc1`, the growth inhibition is, setting by setting: under setting [1], 98.3%; (1 µM, minimal medium (MM)) 97.5%; under setting [2], 95.3%; (5 µM, minimal medium (MM)) 95.3%.

In the case of `CS(=O)(=O)N1CCC(Cn2nc(Cc3cccc4ccccc34)c3c(N)ncnc32)CC1`, the growth inhibition was 41.5% under setting [1]; below 0% (1 µM, minimal medium (MM)); 42.7% under setting [2]; 17.6% (5 µM, minimal medium (MM)).

In the case of `OCCc1ccc(Nc2nccc(-c3nnc4ccccn34)n2)cc1`, the growth inhibition reads like this: under setting [1], 82.3%; (1 µM, minimal medium (MM)) 80.1%; under setting [2], 65.5%; (5 µM, minimal medium (MM)) 52.1%.

Regarding `Cc1cc2nc(NC(=O)C(C)(C)C)nc(Cl)c2n1Cc1ccc(Cl)cc1`, the growth inhibition is 35.7% under setting [1]; 28.8% (1 µM, minimal medium (MM)); below 0% under setting [2]; below 0% (5 µM, minimal medium (MM)).

Regarding `COc1ccc(CCN2CCC(NCc3cccc(N(C)C)c3)CC2)cc1`, the growth inhibition is, setting by setting: under setting [1], 88.1%; (1 µM, minimal medium (MM)) above 100%; under setting [2], above 100%; (5 µM, minimal medium (MM)) 94.6%.

Regarding `Clc1cccc(CO[C@H]2CCc3ccccc3[C@@H]2n2ccnn2)c1`, the growth inhibition is 7.57% under setting [1]; below 0% (1 µM, minimal medium (MM)); below 0% under setting [2]; 15.4% (5 µM, minimal medium (MM)).

As for `NC(=O)c1cc(Br)ccc1OCCOc1ccccc1`, the growth inhibition is, setting by setting: under setting [1], 14.5%; (1 µM, minimal medium (MM)) below 0%; under setting [2], 28.6%; (5 µM, minimal medium (MM)) below 0%.

Take `Cc1nnc(NC(=O)c2cn(-c3ccccc3)nc2-c2ccccc2C)o1`: the growth inhibition is 89.2% under setting [1]; 87.7% (1 µM, minimal medium (MM)); 83.6% under setting [2]; 83.6% (5 µM, minimal medium (MM)).

Regarding `COc1ccccc1OCCCCn1c(C2CC2)nc2ccccc21`, the growth inhibition reads like this: under setting [1], 37%; (1 µM, minimal medium (MM)) 21.3%; under setting [2], 74.9%; (5 µM, minimal medium (MM)) 50.7%.

Regarding `COc1cccc(-c2cc3c(Nc4cccnc4)nccc3[nH]2)c1`, the growth inhibition reads like this: under setting [1], 91%; (1 µM, minimal medium (MM)) 18.4%; under setting [2], 94.2%; (5 µM, minimal medium (MM)) 94.8%.

`c1ccc(Oc2ccc(-c3cc(N4CCOCC4)[nH]n3)cc2)cc1`: the growth inhibition by setting is: under setting [1], above 100%; (1 µM, minimal medium (MM)) below 0%; under setting [2], 7.27%; (5 µM, minimal medium (MM)) below 0%.

On to `O=C(COc1cccc(F)c1)Nc1nc(-c2ccccn2)cs1`, for which the growth inhibition was below 0% under setting [1]; 2.24% (1 µM, minimal medium (MM)); below 0% under setting [2]; below 0% (5 µM, minimal medium (MM)).

Consider `C[C@H]1COc2c(N3CCN(C)CC3)c(F)cc3c(=O)c(C(=O)O)cn1c23`, for which the growth inhibition by setting is: under setting [1], 17.1%; (1 µM, minimal medium (MM)) below 0%; under setting [2], 5.29%; (5 µM, minimal medium (MM)) 15.8%.
